Only some compounds are listed: those with a hit (about 2.5% of all), similar ones and a draw of the others.
ASK1 inh = inhibitors of human ASK1 kinase; Q99683; AlphaScreen MKK6 phosphorylation by ASK1, luminescence; inhibition, % at 7.44 µM; actives 0.99% (n = 22,000); in the data active = inhibition above about 35%;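 note: 0% = median of compound wells and 100% = no enzyme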
ULK1 primary = inhibitors of human ULK1 kinase. O75385. AlphaScreen Atg13 phosphorylation by ULK1, luminescence. inhibition, % at 5.96 µM. actives 1.9% (n = 30,000). AID 1259251; in the data active = inhibition above about 43%;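 note: 0% = median of compound wells and 100% = no enzyme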
AlphaScreen intf = counter-screen for ASK1 inhibitors: AlphaScreen optical interference; shares compounds with ASK1 inh; AlphaScreen TruHits beads, signal interference counterscreen; IC50, µM; actives 20% (n = 220);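 active = IC50 of 10 µM or lower in the counterscreen; inactive = IC50 above 10 µM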;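 note: loss of AlphaScreen light from TruHits beads alone with no ASK1 enzyme present; potency of signal reduction so a low IC50 flags an assay artifact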
An asterisk follows results filed as active.

Screening CC(C)n1cnc2c(NCc3ccccc3)nc(NCc3cccnc3)nc21 returned ASK1 inh -6.9 and ULK1 primary 1.9.
For COc1cc2nc(Nc3cccc(N(C)C)c3)nc(NCc3cccc(C(F)(F)F)c3)c2cc1OC the results were ASK1 inh 37.7*, ULK1 primary -15.2 and AlphaScreen intf inactive.
`COc1ccc(-c2cccc(C(=O)NCCOc3ccccc3)c2)cn1` gave ASK1 inh -7.0 and ULK1 primary -6.9.
Screening COc1nc(NCCO)nc(-c2c(C)nn(C)c2C)n1 returned ASK1 inh -2.9 and ULK1 primary 5.8.
Screening COc1ccc(CCNc2nc(Nc3cccc(N(C)C)c3)nc3c2ncn3C(C)C)cc1 returned ASK1 inh 37.1*, ULK1 primary 8.9 and AlphaScreen intf >20.
Screening Nc1cc(C2=C3C=CN=C3C(=O)NCC2)c(O)[nH]1 returned ASK1 inh 38.3*, ULK1 primary 71.3* and AlphaScreen intf >19.2.
For Cc1cc(Nc2ccc(OCCN3CCCCC3)cc2)nc(-c2cccc(OC(F)(F)F)c2)n1 the results were ASK1 inh -11.7 and ULK1 primary -22.9.
CC(C)n1cnc2c(NCCO)nc(Nc3cccc(N(C)C)c3)nc21 was read as ASK1 inh 13.2 and ULK1 primary 20.1.
Screening CN(C)c1ccc(C(=C2C=CC(=[N+](C)C)C=C2)c2ccccc2)cc1 returned ULK1 primary 9.2.
c1cnc2ccc(Nc3nc4ncnc(Nc5ccc6c(c5)OCO6)c4[nH]3)cc2c1 was read as ASK1 inh 25.3 and ULK1 primary 6.9.
`CCN(CC)C(=O)C1CCCN(c2nc(NCc3cccnc3)c3ncn(C(C)C)c3n2)C1` (centres undefined) gave ASK1 inh 0.3 and ULK1 primary -1.2.
OCCNc1nc(N2CCN(Cc3ccc4c(c3)OCO4)CC2)nc2c1ncn2C1CCCCC1 was read as ASK1 inh 11.8 and ULK1 primary -9.8.
Screening c1ccc(Oc2ccc(Nc3nc(N4CCc5ccccc5C4)nc4c3ncn4-c3ccccc3)cc2)cc1 returned ASK1 inh 45.8*, ULK1 primary 11.3 and AlphaScreen intf >20.
`c1ccc(OCCNc2nc(Nc3ccc(N4CCOCC4)cc3)nc3c2ncn3C2CCCCC2)cc1` gave ASK1 inh 48.2*, ULK1 primary 17.2 and AlphaScreen intf 6.98*.
COc1ccc(-c2cc(C(=O)NCCO)ccn2)cn1 was read as ASK1 inh -6.3 and ULK1 primary 13.8.
Screening CCCNc1nc(Nc2cc(OC)c(OC)c(OC)c2)nc2c1ncn2C(C)C returned ASK1 inh 7.1 and ULK1 primary -3.8.
For CC(=O)Nc1ccc(Nc2cc(-c3c(C)noc3C)ncn2)cc1 the results were ASK1 inh -2.9 and ULK1 primary -2.6.
For CC(=O)Nc1ccc(Nc2nc(Nc3ccc(N4CCOCC4)cc3)nc3c2ncn3CCN2CCCC2=O)cc1 the results were ASK1 inh 9.7 and ULK1 primary 6.4.
Screening COc1ccc(-c2nc(C)cc(Nc3ccc(N4CCOCC4)cc3)n2)cc1 returned ASK1 inh 49.8*, ULK1 primary 0.1 and AlphaScreen intf inactive.
c1cc(-n2cnc3c(Nc4ccc(N5CCOCC5)cc4)nc(N4CCN(Cc5ccc6c(c5)OCO6)CC4)nc32)cs1 was read as ASK1 inh 50.7*, ULK1 primary 18.5 and AlphaScreen intf inactive.
For COc1ccc(-c2nc(Nc3ccc(N4CCOCC4)cc3)c3ncn(-c4ccccc4)c3n2)cn1 the results were ASK1 inh 3.7 and ULK1 primary -10.4.
For COc1cc2nc(Nc3ccccc3)nc(Nc3ccc(NC(C)=O)cc3)c2cc1OC the results were ASK1 inh 2.6 and ULK1 primary -4.7.
For Cc1cccc(Nc2ccc3c(cnn3-c3cccc(C(=O)NCCN4CCNCC4)c3)c2)c1Cl the results were ASK1 inh 43.1*, ULK1 primary -45.8 and AlphaScreen intf >19.2.
N#Cc1cc(-c2ccnc(Nc3ccc(N4CCOCC4)cc3)n2)cc(N2CCOCC2)c1 was read as ASK1 inh 31.0 and ULK1 primary 3.1.
Screening CNC(=O)c1ccccc1Nc1nc(Nc2ccc(N3CCOCC3)c(Cl)c2)ncc1Cl returned ASK1 inh -26.8 and ULK1 primary 58.1*.
Screening O=C1CCCN1CCCNc1ccnc(NCCCN2CCCC2=O)n1 returned ASK1 inh -5.7 and ULK1 primary 0.0.
Screening Oc1ccc(CCNc2nc(Cl)nc3c2ncn3-c2ccsc2)cc1 returned ASK1 inh -17.1 and ULK1 primary -41.0.
For COc1cc(Nc2cc(C)nc(-c3ccc(C(=O)NC4CC4)cc3)n2)cc(OC)c1OC the results were ASK1 inh 3.2 and ULK1 primary -9.4.
For CCCNC(=O)c1ccnc(-c2cccc(C(C)=O)c2)c1 the results were ASK1 inh -5.5 and ULK1 primary 7.0.
Screening CN1CCN(C(=O)c2cc(Nc3ccc4[nH]ncc4c3)ccn2)CC1 returned ASK1 inh 2.2 and ULK1 primary 3.6.
Screening c1ccc(OCCNc2nc(NCCN3CCOCC3)nc3c2ncn3C2CCCCC2)cc1 returned ASK1 inh -8.3 and ULK1 primary -9.5.
For CN1CCN(C(=O)c2ccc(-c3cccc(C(=O)NCc4nc5ccccc5[nH]4)n3)cc2)CC1 the results were ASK1 inh -3.2 and ULK1 primary 1.0.
Screening Cc1cncc2c(S(=O)(=O)N3CCCN(C(=O)CN)C[C@@H]3C)cccc12 returned ASK1 inh 4.0 and ULK1 primary 7.4.
For COc1ccc(-c2ccc(Nc3nccc(-c4cc(C#N)cc(N5CCOCC5)c4)n3)cc2)cn1 the results were ASK1 inh -2.2 and ULK1 primary -3.9.
COc1cc2nc(Nc3ccc(-n4ccnc4)cc3)nc(Nc3ccc(NC(C)=O)cc3)c2cc1OC was read as ASK1 inh 13.4 and ULK1 primary -28.5.
Screening FC(F)(F)c1ccc(Cn2cnc3c(Nc4ccc(N5CCOCC5)cc4)nc(N4CCN(Cc5ccc6c(c5)OCO6)CC4)nc32)cc1 returned ASK1 inh 48.2*, ULK1 primary -15.8 and AlphaScreen intf >20.1.
For O=C(Nc1ccc(N2CCOCC2)cc1)c1cnc(N2CCN(c3ccccn3)CC2)s1 the results were ASK1 inh 0.5 and ULK1 primary -6.3.
`CC(C)n1cnc2c(Nc3ccc(N4CCOCC4)cc3)nc(N3CCN(Cc4ccc5c(c4)OCO5)CC3)nc21` gave ASK1 inh 40.7*, ULK1 primary 3.9 and AlphaScreen intf inactive.
Screening c1nc(Nc2ccc(N3CCOCC3)cc2)c2[nH]c(N3CCN(Cc4ccc5c(c4)OCO5)CC3)nc2n1 returned ASK1 inh 42.9*, ULK1 primary 41.9 and AlphaScreen intf >13.8.
For CN(C)c1cc(F)cc(-c2ccnc(Nc3ccc(-n4cnc(N5CCC(O)CC5)n4)cc3)n2)c1 the results were ASK1 inh 38.6*, ULK1 primary -32.8 and AlphaScreen intf >19.2.
For FC(F)(F)c1ccc(Cn2cnc3c(Nc4ccc5c(c4)OCO5)nc(Nc4ccccc4)nc32)cc1 the results were ASK1 inh 40.8*, ULK1 primary -3.7 and AlphaScreen intf >22.
`COc1ccc(-c2nc(C)cc(Nc3ccc(N4CCOCC4)cc3)n2)cn1` gave ASK1 inh 26.8 and ULK1 primary 0.7.
Screening OCC1CCCN1c1cc(Nc2ccc3c(c2)OCO3)ncn1 (centres undefined) returned ASK1 inh -9.2 and ULK1 primary 2.0.
For c1ccc(CN2CCC(Nc3nc(N4CCN(Cc5ccc6c(c5)OCO6)CC4)nc4c3ncn4C3CCCCC3)CC2)cc1 the results were ASK1 inh 35.5*, ULK1 primary 9.4 and AlphaScreen intf 8.66*.

Screens: PubChem, The Scripps Research Institute Molecular Screening Center
